This is a sample that favours compounds with a hit; in the whole collection about 5.3% have one here.
SUMO Mot1 rescue – yeast Mot1-301 growth rescue at high temperature, primary screen, SUMOylation pathway inhibitor project, S. cerevisiae, ATP luminescence, 38.5C | AID 2716, 2010 | S. cerevisiae Mot1-301 growth rescue; percent above DMSO median, 100 means doubled | growth rescue, % at 18.8 µM | 1% of 320,000 active;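 active = every valid replicate shows activation above 250% relative to neutral control wells; inactive = the rest, any valid replicate at or below 250%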;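 note: OY570 slx delta 5 strain wells were the positive control but not used for scaling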
HIF act – HIF pathway transcriptional activators, primary screen, cell-based, U2OS HRE-luciferase, luminescence; 0.32% of 300,000 active; AID 1910, 2009; U2OS HRE-luciferase reporter; normalized: DMSO 0%, desferrioxamine 100%; activation, % at 7.5 µM (by protocol);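 active = mean activation of at least 10% of the iron chelator positive control signal, with at least half of replicates also reaching 10%; inconclusive = mean and replicate majority disagree about reaching 10%; inactive = mean and most replicates under 10%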
M18AAP inhibitor – PfM18AAP inhibitors, malaria aminopeptidase, primary screen, biochemical, QFRET, recombinant enzyme; M18 aspartyl aminopeptidase (Plasmodium falciparum 3D7); H-Glu-NHMec fluorogenic cleavage; inhibition, % at 7.35 µM; 1.2% of 290,000 active; AID 1822, 2009;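 active = inhibition above the campaign mean inhibition over all tested compounds plus 3 SD, cut at about 28% in these data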;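 note: 0% = plate median of test compound wells and 100% = 2 mM ZnCl2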
ALR inh – inhibitors of human ALR sulfhydryl oxidase, primary screen, biochemical, H2O2 detection, HRP-luminol luminescence, single point; FAD-linked sulfhydryl oxidase ALR (Homo sapiens), P55789; purified ALR, DTT oxidation; inhibition, % (no concentration beside the values); 3.8% of 290,000 active; AID 485317, 2010;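 active = mean replicate inhibition above about 79%, with every replicate also reaching it, limit read from the data; inconclusive = only one of the two criteria met; inactive = mean below limit and not every replicate reaching it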
Target sequence (P55789 whole entry, looked up): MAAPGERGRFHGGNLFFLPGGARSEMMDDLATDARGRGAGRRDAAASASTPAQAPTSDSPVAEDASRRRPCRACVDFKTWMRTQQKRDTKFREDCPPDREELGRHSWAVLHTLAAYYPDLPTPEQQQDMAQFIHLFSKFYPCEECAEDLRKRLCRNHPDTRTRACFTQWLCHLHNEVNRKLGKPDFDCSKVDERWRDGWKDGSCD
Numbers without * were called inactive; ? = inconclusive; / = no result shown.

SMILES	SUMO Mot1 rescue	HIF act	M18AAP inhibitor	ALR inh
CCC(C)C(NC(=O)OC(C)(C)C)C(=O)NC(C)C(N)=O (configuration not stated)	-8.5	0.5	-11.9	-3.0
Cc1cc(=O)n2[nH]c(-c3cccnc3)nc2n1	8.2	0.0	5.4	-2.3
CCC(=O)N1CCN=C1SCc1c(F)cccc1Cl	182.0	1.6	-2.0	98.5*
Nc1c(C(=O)c2ccccc2)sc2nsc(SCCN3CCOCC3)c12	-33.2	3.3	27.2	14.4
O=C(CSc1nc(=O)n(CCCN2CCOCC2)c2c1CCCC2)Nc1cccc([N+](=O)[O-])c1	446.1	-2.2	/	4.7
NCCc1nnc(SCC(=O)Nc2cccc(Cl)c2)o1	6.5	-0.3	10.6	99.4*
S=c1[nH]nc(-c2ccccc2)n1/N=C/c1ccc(Cl)cc1	-6.7	-1.3	19.6	13.1
CC(=O)NC(c1cccs1)c1cc([N+](=O)[O-])c2cccnc2c1O (configuration not stated)	17.6	17.8*	13.7	-66.2
CCn1cc(CNC(=O)c2cc(-c3cc(OC)ccc3OC)nc3ccccc23)c(C)n1	56.2	0.2	-13.0	13.3
CCOC(=O)C1CCN(CC(O)COc2ccc(C(C)(C)CC)cc2)CC1 (configuration not stated)	62.6	-0.5	-13.7	1.6
O=C(CSc1ccccc1)N1CCCC(Nc2ccccc2)C1 (configuration not stated)	-5.3	0.0	10.4	66.2
COc1ccc(NC(=O)CC(Cc2ccccc2)C(=O)O)cc1 (configuration not stated)	282.2*	-0.4	-3.9	-5.1
COc1ccc(N2CCN(C(CNC(=O)CC(C)(C)C)c3ccc4c(c3)OCO4)CC2)cc1 (configuration not stated)	-18.1	-0.4	3.2	81.7*
O=C(Nc1c(C(=O)O)oc2ccc(Br)cc12)c1ccccc1	-6.8	0.3	3.1	95.5*
COc1ccc(N2CCN(C(=O)CNC(=O)c3cccs3)CC2)cc1	1.2	0.4	2.0	95.1*
N#Cc1cccc(S(=O)(=O)Nc2c(NC3CCCCC3)c3ccccc3oc2=O)c1	/	0.1	5.8	98.1*
CCn1c(=O)c2c(nc(SCC(=O)NCC3CCCO3)n2C)n(C)c1=O (configuration not stated)	-12.8	/	5.5	0.3
CCc1ccc(NC(=O)N(CCCN2CCOCC2)Cc2cccs2)cc1	220.9	-0.5	-7.9	-6.4
O=C(NCCN1CCOCC1)c1cc(Cl)ccc1Cl	-11.8	0.2	-3.0	-11.4
COc1ccccc1N1CCN(C(=O)CCSCc2ccccc2F)CC1	17.5	0.3	2.1	95.7*
O=C(COC(=O)c1c(F)cccc1F)Nc1ccc2[nH]c(=O)[nH]c2c1	75.7	-0.1	3.0	-3.9
O=C(CSc1ncnc2c1cnn2-c1ccccc1)NC1CCCC1	26.0	1.0	/	-12.9
O=C(c1ccc(S(=O)(=O)Cc2ccccc2F)c([N+](=O)[O-])c1)N1CCCC1	-6.7	-0.7	4.0	4.3
CC1CCCN(c2ccc(F)cc2N)C1 (configuration not stated)	/	0.3	0.8	-4.2
CC(=O)C1=C(c2cccc([N+](=O)[O-])c2)N(C(C)=O)n2c(C)nnc2S1	155.5	0.0	23.6	97.7*
SMILES	SUMO Mot1 rescue	HIF act	M18AAP inhibitor	ALR inh
CC(=O)Nc1ccc(NC(=O)Cc2sc(C)nc2-c2ccc(C)cc2)cc1	9.3	-0.4	-2.3	/
c1ccc(-c2nc3ccccn3c2NC2CCCC2)nc1	16.1	0.3	-1.4	?
CC(C)C1C(C#N)=C(N)Oc2n[nH]c(-c3cccs3)c21 (configuration not stated)	-0.3	0.4	-6.8	82.2*
COc1ccc(N2CCN(C(=O)Cc3cccs3)CC2)cc1	101.3	0.1	-13.1	96.8*
Cc1cc(Nc2ccccc2)n(-c2ccccc2)n1	79.0	-0.7	3.7	97.7*
Cn1c(Cl)c(C(=O)Nc2ccc(Cl)cc2)c2ccccc21	0.0	/	0.4	2.0
CC(=O)Nc1ccc(NC(=O)CCC(=O)OCC(=O)c2ccc(F)cc2)cc1	12.5	?	1.5	4.1
Cc1ccccc1NC(=O)N1CCN(C/C=C/c2ccccc2)CC1	336.3	0.0	-2.4	/
CCOC(=O)c1c(/N=C/c2cc(C)ccc2O)sc2c1CCN(C)C2	4.9	0.1	1.6	97.8*
CCN(CC)C(=O)c1ccc(-c2nnc(Nc3ccc(O)cc3)c3ccccc23)cc1	22.1	-3.5	9.6	5.4
NC(=O)c1cc(Br)cc(C2CCCCC2)c1O	141.3	-0.5	1.4	92.4*
COc1ccccc1CNC(=O)COC(=O)CCN=C1NS(=O)(=O)c2ccccc21	-12.2	0.1	/	-0.9
COc1ccccc1NC(=S)Nc1ccccn1	37.9	1.5	21.0	81.9*
CCOC(=O)C1CCN(S(=O)(=O)c2cc3c4c(c2)C(C)C(=O)N4CCC3)CC1 (configuration not stated)	7.6	-0.1	-2.8	-1.7
CCN(CC)c1ccc(/C=N/NC(=O)C(O)c2ccccc2)cc1 (configuration not stated)	1.6	0.2	5.1	100.0*
Cc1cccc(Nc2ncnc3nc[nH]c23)c1	-10.4	3.0	16.0	94.7*
FC(F)(F)c1cc(Cl)c2nc(-c3ccccc3)cn2c1	1.8	2.6	-5.9	-2.1
CCOCCCNC(=O)c1c(-c2ccccc2)noc1C	338.0*	-0.1	8.0	/
Clc1nssc1=Nc1ccc(Br)cc1	/	-1.0	19.7	/
CN(C)c1ccc(NC(=O)c2cccc(N3C(=O)CCC3=O)c2)cc1	-9.0	/	6.7	99.0*
CCCc1cc(C(=O)N2CCCC(N3CCN(c4ccc(F)cc4)CC3)C2)no1 (configuration not stated)	8.9	-0.3	-4.3	97.9*
COc1cccc2c1C(=O)c1c(O)c3c(c(O)c1C2=O)C[C@@](O)(C(=O)CO)C[C@@H]3O[C@H]1C[C@H](N)[C@H](O)[C@H](C)O1	-36.7	-3.1	28.3*	-6.1
O=C(CSC1=NCCS1)Nc1ccc(S(=O)(=O)NC2CCCCC2)cc1	-16.8	-0.5	-3.9	98.3*
CCn1c(=O)c(CCC(=O)N2CCN(c3ccccn3)CC2)c(C)c2c(C)nn(-c3ccccc3)c21	-3.7	-0.6	-15.8	-4.5
C/C(=N\NC(=O)c1cc(-c2cccnc2)nc2ccccc12)c1ccccc1O	2.9	17.6*	2.5	-29.0
Cc1ccnc(NC(=O)c2ccc([N+](=O)[O-])s2)c1	-25.7	2.6	5.6	-22.5
O=C(Nc1ccc(N2CCOCC2)cc1)c1cc(F)c(F)cc1Cl	5.2	0.6	-2.9	/
O=C(Cn1cnc2ccccc21)N/N=C/c1ccccn1	-1.1	-0.7	1.3	99.4*
Cc1ccc(NC2CCCN(C(=O)CCN3CCOCC3)C2)cc1C (configuration not stated)	1.0	-0.2	6.6	98.6*
O=C1CNC(=O)/C(=C\c2ccc(F)cc2)N1	1.0	-0.2	-0.1	/
